# Results as given in the supplement of paper PMC11219838.
# Unmarked numbers belong to inactive results.
# Legend:
# Ditylenchus dipsaci = test: proportion of mobile D. dipsaci (mixed stage) relative to DMSO control (fraction of DMSO control); higher = more viable, less nematicidal, active = 0.86 or less; extreme values may be limits of the assay; conditions: 60 µM; 5 days; temperature: 20 °C
# Method in brief: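 Ditylenchus dipsaci nematodes were cultured on pea plants in Gamborg B-5 agar, then extracted into water through a filter funnel, and roughly 20 worms in distilled water were placed in each well of a 96-well plate. Compound was pinned in to a final concentration of 60 µM (0.6% v/v DMSO), and the sealed plates were shaken at 200 rpm for 5 days at 20 °C. Mobile worms were counted under the microscope after 2 µL of 1 M NaOH was added. Mobility is given relative to DMSO controls as the mean of two biological replicates.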
# [1] = test system: Caenorhabditis elegans dauer (daf-2(e1370)); test: proportion of mobile C. elegans dauer larvae relative to DMSO control (fraction of DMSO control); higher = more viable, less nematicidal, active = 0.63 or less; extreme values may be limits of the assay; conditions: 60 µM; 5 days; temperature: 20 °C
# Method in brief: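 Synchronized C. elegans larvae were kept for 48 h at 25 °C on MYOB plates seeded with E. coli OP50 to induce dauer formation, and roughly 20 dauers were transferred into each well of a 96-well plate containing liquid NGM. Compound was pinned in to a final concentration of 60 µM with 0.6% v/v DMSO, and the sealed plates were shaken at 200 rpm for 5 days at 20 °C. The fraction of mobile worms was scored under a dissection microscope against DMSO-only wells and averaged across two biological replicates.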
Compound,proportion of mobile D. dipsaci (Ditylenchus dipsaci),proportion of mobile C. elegans dauer larvae [1]
CCCc1nnc(SCc2nnc(-c3ccccc3)o2)o1,1,–
CC(C)c1ccc(OCc2nc(-c3ccncc3)no2)c(Br)c1,1,1
O=C(c1ccccc1-c1nc(-c2ccccc2Cl)no1)N1CCCCC1,1,–
Fc1ccccc1OCc1nc(-c2ccc(Cl)cc2)no1,1,1
Cc1ccccc1OCc1nc(-c2ccc3c(c2)OCO3)no1,1,1
COc1ccc(NC(=O)c2ccccc2-c2nc(-c3ccccc3C)no2)cc1,1,–
Brc1ccc(-c2noc(COc3ccc4c(c3)OCO4)n2)cc1,1,–
Cc1ccc(-c2noc(-c3ccc(C)cc3)n2)cc1,1,0.881
CCCc1ccc(-c2ccc(-c3nc(-c4ccccn4)no3)cc2)cc1,1,1
Cc1cccc(-c2noc(-c3ccc(Br)cc3)n2)c1,1,–
COc1ccc(-c2noc(-c3ccccc3C(=O)Nc3cccc(C)c3C)n2)cc1,1,–
